Inconclusive results are not listed. A call without a number means that no potency is given here. A number with no mark means an inactive call. Active and inactive are the calls of the source. Unless noted, the call rests on the fitted dose curve; in most records, active means well fitted cell-killing curve with a large enough effect in the repeat runs (not every such curve was filed as active); inconclusive means weak or mixed curves, or effect the other way; inactive means no such curve, though single readings can be large or run the other way.
molecular target: Bile acid receptor (Homo sapiens) (UniProt Q96RI1); test: qHTS assay to identify small molecule agonists of the farnesoid-X-receptor (FXR) signaling pathway (AID 743220; active means well fitted activation curve with a large enough effect in the signal ratio in the repeat runs, not every such curve was filed as active; the % refers to the signal ratio); settings: HEK293T FXR-UAS-bla, beta-lactamase FRET ratio, 16 h; series mostly up to 62.6 µM
Sequence (Q96RI1 whole entry, looked up): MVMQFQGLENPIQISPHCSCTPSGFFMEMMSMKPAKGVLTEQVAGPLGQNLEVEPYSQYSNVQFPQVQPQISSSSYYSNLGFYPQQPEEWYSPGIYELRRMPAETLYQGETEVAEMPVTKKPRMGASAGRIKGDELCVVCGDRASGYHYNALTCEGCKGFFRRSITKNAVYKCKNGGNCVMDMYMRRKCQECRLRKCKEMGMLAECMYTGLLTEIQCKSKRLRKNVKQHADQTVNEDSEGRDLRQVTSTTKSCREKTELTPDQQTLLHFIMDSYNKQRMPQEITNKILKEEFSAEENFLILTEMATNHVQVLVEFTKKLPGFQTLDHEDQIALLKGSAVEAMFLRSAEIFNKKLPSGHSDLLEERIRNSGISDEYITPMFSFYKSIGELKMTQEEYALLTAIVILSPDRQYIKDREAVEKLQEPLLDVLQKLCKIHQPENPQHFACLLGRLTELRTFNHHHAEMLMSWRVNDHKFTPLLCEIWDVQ
In short: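 Beta-lactamase reporter under UAS control in GeneBLAzer FXR HEK 293T cells (5000/well) measured with LiveBLAzer FRET substrate after 2 h at room temperature. Compound exposure lasted 16 h at 37C.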

Row | Compound | Potency
1 | NC(=O)Cn1c(=O)cc(CCN2CCN(c3nccc4sccc34)CC2)c2ccc(F)cc21 | inactive
2 | CCCCC(CC)C(=O)OCCOCCOCCOCCOC(=O)C(CC)CCCC (stereo unspecified) | inactive
3 | O=C(CCCCCCCCC#CI)Oc1ccccc1 | inactive
4 | CSc1ccc(Oc2ccc(S(N)(=O)=O)cc2CN(C)C)cc1C | inactive
5 | CN(C(=O)C(Cl)Cl)c1ccc(OC(=O)c2ccco2)cc1 | inactive
6 | CCC(C(=O)OCCOCCN(CC)CC)c1ccccc1 (stereo unspecified) | inactive
7 | CO/N=C1\CN(c2nc3c(cc2F)c(=O)c(C(=O)O)cn3C2CC2)CC1CN (stereo unspecified) | inactive
8 | C=CC(=O)NCOCC(C)C | inactive
9 | O=C(O)c1c(O)c(-c2ccccc2)nc2ccccc12 | inactive
10 | CC(CCO)CCc1ccccc1 (stereo unspecified) | inactive
11 | Cc1ccccc1N1C(=O)c2cc(S(N)(=O)=O)c(Cl)cc2NC1C (stereo unspecified) | inactive
12 | C/C=C(\C)C(=O)OCCC(C)CCC=C(C)C (stereo unspecified) | inactive
13 | O=C(O)c1cccc(O)c1 | inactive
14 | CCOC(=O)c1ccccc1C | inactive
15 | CCCCCC=CCC=CCCCCCCCC(=O)OCC | inactive
16 | C[N+](C)(C)CCOC(N)=O | inactive
17 | CCCCC(=O)O[C@]1(C(=O)CO)CC[C@H]2[C@@H]3CCC4=CC(=O)CC[C@]4(C)[C@H]3[C@@H](O)C[C@@]21C | inactive
18 | C=CCNc1nc(NCC=C)nc(N2CCN(C(c3ccc(F)cc3)c3ccc(F)cc3)CC2)n1 | inactive

system: not listed separately; test: qHTS assay to identify small molecule antagonists of the farnesoid-X-receptor (FXR) signaling pathway - cell viability counter screen (AID 743221); settings: FXR-bla HEK293T viability, CellTiter-Glo luminescence, 16 h; series mostly up to 62.6 µM; further: nearly all actives have a fitted effect of over 50% in size
In short: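 Here viability was scored by luminescence after CellTiter-Glo addition to wells already read for beta-lactamase. Prior treatment: compound plus CDCA (50 uM final), 16 h, 37 C, HEK 293T FXR-bla cells.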

Row | Compound | Potency | activity change, negative = cytotoxicity
19 | C1COCO1 | inactive | 
20 | O=S1OCCO1 | inactive | 
21 | NC(=O)Cn1c(=O)cc(CCN2CCN(c3nccc4sccc34)CC2)c2ccc(F)cc21 | inactive | 
22 | O=C(N/N=C/c1ccc([N+](=O)[O-])o1)c1ccc(O)cc1 | inactive | 
23 | CC(=O)Nc1ccccc1C | inactive | 
24 | CCOC(=N)CC(=O)OCC | inactive | 
25 | Cc1cc(C(=C2C=CC(=Nc3ccc(S(=O)(=O)O)cc3S(=O)(=O)O)C=C2)c2ccc(Nc3ccc(S(=O)(=O)O)cc3)cc2)ccc1N | inactive | 
26 | CCCCC(CC)C(=O)OCCOCCOCCOCCOC(=O)C(CC)CCCC (stereo unspecified) | inactive | 
27 | CCCCN(CCCC)CCCOC(=O)c1ccc(N)cc1 | inactive | 
28 | O=C(CCCCCCCCC#CI)Oc1ccccc1 | inactive | 
29 | CN(C(=O)C(Cl)Cl)c1ccc(OC(=O)c2ccco2)cc1 | inactive | 
30 | CC1CN(c2cc3c(cc2F)c(=O)c(C(=O)O)cn3-c2ccc(F)cc2F)CCN1 (stereo unspecified) |  | -0.0684% [at 5.95 µM]
31 | CCC(C(=O)OCCOCCN(CC)CC)c1ccccc1 (stereo unspecified) | inactive | 
32 | C[C@@H]1C[C@H]2[C@@H]3CCC4=CC(=O)C=C[C@]4(C)[C@@]3(F)[C@@H](O)C[C@]2(C)[C@@]1(O)C(=O)CO | inactive | 
33 | COC(=O)[C@@H]1CC2=CC(=O)CC[C@]2(C)[C@@]23O[C@@H]2C[C@@]2(C)[C@@H](CC[C@@]24CCC(=O)O4)[C@H]13 | inactive | 
34 | CC1CC(O)CC(C)(C)C1 (stereo unspecified) | inactive | 

Row | Compound | Potency | activity change, negative = cytotoxicity
35 | CO/N=C1\CN(c2nc3c(cc2F)c(=O)c(C(=O)O)cn3C2CC2)CC1CN (stereo unspecified) | inactive | 
36 | O=C(O)c1c(O)c(-c2ccccc2)nc2ccccc12 | inactive | 
37 | CC(CCO)CCc1ccccc1 (stereo unspecified) | inactive | 
38 | COc1ccc(CCC(=O)c2c(O)cc(O[C@@H]3O[C@H](CO)[C@@H](O)[C@H](O)[C@H]3O[C@@H]3O[C@@H](C)[C@H](O)[C@@H](O)[C@H]3O)cc2O)cc1O | inactive | 
39 | COc1ccc(C(=O)c2cccc(O)c2)c(OC)c1 | inactive | 
40 | N#C/C(=C1/SC[C@@H](c2ccc(Cl)cc2Cl)S1)n1ccnc1 | inactive | 
41 | Cc1cc(O)c2c(O)c3c(O)cccc3cc2c1 | inactive | 
42 | CCC(C)(C)C1CCC(O)CC1 (stereo unspecified) | inactive | 
43 | Cc1ccccc1N1C(=O)c2cc(S(N)(=O)=O)c(Cl)cc2NC1C (stereo unspecified) | inactive | 
44 | C/C=C(\C)C(=O)OCCC(C)CCC=C(C)C (stereo unspecified) | inactive | 
45 | O=C(O)c1cccc(O)c1 | inactive | 
46 | COc1cc2c(N3CCN(C(=O)Nc4ccc(OC(C)C)cc4)CC3)ncnc2cc1OCCCN1CCCCC1 | inactive | 
47 | CCCCCC=CCC=CCCCCCCCC(=O)OCC | inactive | 
48 | C[N+](C)(C)CCOC(N)=O | inactive | 
49 | CCCCC(=O)O[C@]1(C(=O)CO)CC[C@H]2[C@@H]3CCC4=CC(=O)CC[C@]4(C)[C@H]3[C@@H](O)C[C@@]21C | inactive | 
50 | C=CCNc1nc(NCC=C)nc(N2CCN(C(c3ccc(F)cc3)c3ccc(F)cc3)CC2)n1 | inactive | 

molecular target: Vitamin D3 receptor (Homo sapiens) (UniProt P11473); test: qHTS assay to identify small molecule agonists of the vitamin D receptor (VDR) signaling pathway (AID 743222; calls by dose curve); settings: HEK293T VDR-UAS-bla, beta-lactamase FRET ratio, 16 h; series mostly up to 63.5 µM
Sequence (P11473 whole entry, looked up): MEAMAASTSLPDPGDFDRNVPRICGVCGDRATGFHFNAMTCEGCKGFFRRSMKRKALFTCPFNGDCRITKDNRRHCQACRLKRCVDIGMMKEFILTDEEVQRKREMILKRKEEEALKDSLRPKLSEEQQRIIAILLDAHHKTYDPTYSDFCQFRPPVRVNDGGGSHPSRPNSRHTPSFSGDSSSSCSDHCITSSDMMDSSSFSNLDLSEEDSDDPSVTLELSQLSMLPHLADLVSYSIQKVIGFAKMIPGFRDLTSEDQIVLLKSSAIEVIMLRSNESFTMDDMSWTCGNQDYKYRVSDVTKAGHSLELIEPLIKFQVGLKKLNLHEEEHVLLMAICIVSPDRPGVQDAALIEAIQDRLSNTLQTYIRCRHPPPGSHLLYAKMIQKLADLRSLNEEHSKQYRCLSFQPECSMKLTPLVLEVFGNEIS
In short: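 VDR-bla cells plated 4 h at 37 C, then exposed to compounds for 16 h at 37 C. Beta-lactamase reporter activity measured by fluorescence after 2 h room-temperature loading with LiveBLAzer B/G FRET substrate.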

Row | Compound | outcome | activation
51 | C1COCO1 | inactive | 
52 | O=S1OCCO1 | inactive | 
53 | CC(=O)Nc1ccccc1C | inactive | 
54 | O=C(CCCN1CCC(O)(c2ccc(Br)cc2)CC1)c1ccc(F)cc1 | inactive | 
55 | Cc1cc(C(=C2C=CC(=Nc3ccc(S(=O)(=O)O)cc3S(=O)(=O)O)C=C2)c2ccc(Nc3ccc(S(=O)(=O)O)cc3)cc2)ccc1N | inactive | 
56 | CCCCC(CC)C(=O)OCCOCCOCCOCCOC(=O)C(CC)CCCC (stereo unspecified) | inactive | 
57 | O=C(CCCCCCCCC#CI)Oc1ccccc1 | inactive | 
58 | CSc1ccc(Oc2ccc(S(N)(=O)=O)cc2CN(C)C)cc1C | inactive | 
59 | CN(C(=O)C(Cl)Cl)c1ccc(OC(=O)c2ccco2)cc1 | inactive | 
60 | CC1CN(c2cc3c(cc2F)c(=O)c(C(=O)O)cn3-c2ccc(F)cc2F)CCN1 (stereo unspecified) |  | 5.04% [at 6.01 µM]
61 | CCC(C(=O)OCCOCCN(CC)CC)c1ccccc1 (stereo unspecified) | inactive | 
62 | COC(=O)[C@@H]1CC2=CC(=O)CC[C@]2(C)[C@@]23O[C@@H]2C[C@@]2(C)[C@@H](CC[C@@]24CCC(=O)O4)[C@H]13 | inactive | 
63 | CC1CC(O)CC(C)(C)C1 (stereo unspecified) | inactive | 
64 | CCOC(=O)/C=C/C(=O)O | inactive | 
65 | C=CC(=O)NCOCC(C)C | inactive | 
66 | O=C(O)c1c(O)c(-c2ccccc2)nc2ccccc12 | inactive | 
67 | CC(CCO)CCc1ccccc1 (stereo unspecified) | inactive | 
68 | COc1ccc(CCC(=O)c2c(O)cc(O[C@@H]3O[C@H](CO)[C@@H](O)[C@H](O)[C@H]3O[C@@H]3O[C@@H](C)[C@H](O)[C@@H](O)[C@H]3O)cc2O)cc1O | inactive | 
69 | COc1ccc(C(=O)c2cccc(O)c2)c(OC)c1 | inactive | 
70 | CCC(C)(C)C1CCC(O)CC1 (stereo unspecified) | inactive | 
71 | Cc1ccccc1N1C(=O)c2cc(S(N)(=O)=O)c(Cl)cc2NC1C (stereo unspecified) | inactive | 
72 | C/C=C(\C)C(=O)OCCC(C)CCC=C(C)C (stereo unspecified) | inactive | 
73 | COc1cc2c(N3CCN(C(=O)Nc4ccc(OC(C)C)cc4)CC3)ncnc2cc1OCCCN1CCCCC1 | inactive | 
74 | CCCCCC=CCC=CCCCCCCCC(=O)OCC | inactive | 
75 | C[N+](C)(C)CCOC(N)=O | inactive | 
76 | C=CCNc1nc(NCC=C)nc(N2CCN(C(c3ccc(F)cc3)c3ccc(F)cc3)CC2)n1 | inactive | 
